# Screening data (PubChem BioAssay)
# Sampled rows, rich in hits. Any-hit rate of the full collection: about 4.3%.
# DRD3 antagonist – D3 dopamine receptor (human) antagonism. P35462. D3R cells, DiscoveRx beta-arrestin luminescence, antagonist mode; hits give low values. max response, negative = inhibition, %. 360,000 compounds, 2.5% hits. AID 652054; in the data active = max response below about -50%; inconclusive = no clear call, values can overlap the other calls; note: % is set by controls: 0 for no effect and ±100 for the full control effect
#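 Cells expressing the human receptor were seeded at 1500 cells/well, incubated overnight at 37 degrees C in 5% CO2, then exposed to library compounds with dopamine controls for 90 minutes at 37 degrees C before luminescent detection.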
# D3 ag – agonists of human D3 dopamine receptor. P35462. D3R DiscoveRx beta-arrestin cells, luminescence, 90 min. max activation, %. 410,000 compounds, 0.58% hits; in the data active = max activation above about 30%; note: 0% is about no effect
#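 Agonist mode: compounds and dopamine controls were applied to plated cells for 90 min at 37 degrees C after an overnight attachment at 1500 cells/well. Luminescent read-out followed 30 - 60 minutes at room temperature with DiscoveRx detection reagent.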
# GLP1R ag – activates the human GLP-1 receptor | P43220 | HEK293 GLP-1R CRE-luciferase, luminescence, 4-6 h; cells express a hypersensitive GLP-1R form | Potency, µM (series often up to 45.6 µM), without a hit: at the top dose activation, hits mostly activators | 380,000 compounds, 0.007% hits | AID 624172; note: potency is the fitted concentration of half-maximal effect; % of control where 0% means no effect
# Target sequence (P43220 whole entry, looked up): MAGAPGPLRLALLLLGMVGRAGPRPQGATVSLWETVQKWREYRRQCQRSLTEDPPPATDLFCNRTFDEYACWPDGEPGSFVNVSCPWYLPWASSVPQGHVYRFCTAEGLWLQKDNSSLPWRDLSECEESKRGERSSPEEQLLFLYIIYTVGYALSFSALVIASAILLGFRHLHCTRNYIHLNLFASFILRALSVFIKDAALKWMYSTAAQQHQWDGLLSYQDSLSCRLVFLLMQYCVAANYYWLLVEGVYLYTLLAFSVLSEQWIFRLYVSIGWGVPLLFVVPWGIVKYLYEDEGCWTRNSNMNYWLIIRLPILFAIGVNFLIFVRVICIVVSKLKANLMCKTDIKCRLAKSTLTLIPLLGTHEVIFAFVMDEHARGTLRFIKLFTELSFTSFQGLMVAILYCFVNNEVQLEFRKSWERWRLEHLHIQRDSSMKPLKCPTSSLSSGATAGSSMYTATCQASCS
# GLP-1R inv ag – acts as inverse agonist at human GLP-1 receptor; HEK293 GLP-1R CRE-luciferase, luminescence, 24 h; GLP-1R form is constitutively active; AID 624417; 410,000 compounds, 1.6% hits; Potency, µM (highest dose often 38.3 µM), without a hit: at the highest dose activity change, negative = inhibition, hits mostly inhibitors; note: potency is the fitted concentration of half-maximal effect; % is set by controls: 0 for no effect and ±100 for the full control effect; nearly all actives have a fitted effect of over 55% in size
#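 Cells are plated, allowed 12 hours at 37 deg C, then treated with compounds for 24 hr before luciferase detection reagent is added and luminescence is read after 12 min at room temperature. The HEK293 line carries constitutively active GLP-1R with a cAMP-responsive reporter.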
# * marks the source's active call; other numbers are inactive results; ? = inconclusive; · = no result shown. Unless noted, calls come from the whole dose curve; as a rule, active = well fitted curve in the direction sought with a large enough effect; inconclusive = small, poorly fitted or top-dose-only effect, or another doubt; inactive = no such curve, though single readings can be large; an effect the other way counts as inactive or inconclusive.
SMILES,DRD3 antagonist,D3 ag,GLP1R ag,GLP-1R inv ag
Cc1ccc(S(=O)(=O)c2nc(-c3ccccc3)oc2N2CCCCCC2)cc1,·,-4,·,6.3µM*
Cc1ccc(OCC(=O)Nc2ccc(OCc3cc(=O)n4ccsc4n3)cc2)cc1,·,3,0%,1%
CCCn1c(=N)n(CC(O)COc2cccc(C)c2)c2ccccc21 (configuration not stated),32,1,-1%,-10%
O=C(NC(c1ccc2c(c1)OCO2)c1ccccn1)C1CCN(CCOc2ccc(Cl)cc2Cl)CC1 (configuration not stated),-75*,-11,3%,?
C[C@]1(O)CC(=O)C=C[C@H]1Nc1ccccc1,-52*,-21,2%,?
O=[N+]([O-])c1ccc(NC(=S)NCCc2ccccc2)cc1,-10,-1,2%,?
COc1ccccc1NC(=O)C(=O)NCC(c1ccco1)N1CCc2ccccc2C1 (configuration not stated),-3,-4,-32%,?
CCCCN(CC)CCNC(=O)c1cc2c(=O)n(C)c3ccccc3c2n1C,-73*,-17,-6%,-26%
CCCn1cc(S(=O)(=O)CC(=O)NC2CCCCC2)c2ccccc21,-66*,-25,-1%,-19%
Cc1cc(OCC(=O)N2CCC(c3nc4ccccc4s3)CC2)ccc1Cl,·,11,·,?
COc1cc(C2c3c(-c4c(C)cc(C)cc4O)n[nH]c3C(=O)N2CCCOC(C)C)cc(OC)c1OC (configuration not stated),·,-13,·,1%
CC/C=C(\C(=O)N[C@H]1C(=O)N2C(C(=O)OCOC(=O)C(C)(C)C)=C(COC(N)=O)CS[C@H]12)c1csc(N)n1,·,·,0%,·
CCOc1ccccc1NC(=O)c1nc(S(=O)(=O)Cc2ccccc2)ncc1Cl,-107*,-24,-8%,-26%
CC1=C(C(=O)Nc2ccccc2C)C(c2ccccn2)n2nc(SCc3ccccc3F)nc2N1 (configuration not stated),·,-9,·,16%
COc1ccc(/C=N/n2c(=S)n(C)c3ccccc32)cc1OC,47,63*,?,0%
N[C@@H](CCC(=O)N[C@@H](CS)C(=O)NCC(=O)O)C(=O)O,·,-1,·,·
O=S1(=O)c2ccc(Br)cc2N2CCC[C@@H]2CN1Cc1ccc(Cl)cc1,?,-4,-4%,?
CCCc1[nH]c2ccc(C(=O)OC)cc2c1CCC,0,9,9%,?
COc1ccccc1N1CCN(C2CCCN(C(=O)c3cc(C(C)C)on3)C2)CC1 (configuration not stated),-62*,-2,6%,-25%
Cc1cccc(-n2cc(-c3ccccc3)c3c(NC4CCCC4)ncnc32)c1,·,9,·,?
CCc1ccc(-n2c(=O)c3c(C)c(C(=O)N(C)C)sc3n(Cc3ccccc3F)c2=O)cc1,·,-1,·,4%
CC(O)[C@@H]1NC(=O)[C@H](CCCCN)NC(=O)[C@@H](Cc2c[nH]c3ccccc23)NC(=O)[C@H](Cc2ccccc2)NC(=O)[C@@H](NC(=O)[C@H](N)Cc2ccccc2)CSSC[C@@H](C(=O)N[C@H](CO)[C@@H](C)O)NC1=O (some centres not stated),·,1,·,·
O=S(=O)(c1ccc(OCC(O)CN2CCN(c3ccccc3O)CC2)cc1)N1CCOCC1 (configuration not stated),-25,19,-5%,0%
Cc1nc(-c2ccccc2)c(-c2ccccc2)[nH]1,-51*,-13,26%,?
CCSc1nc2c([nH]c3ccccc32)c(=O)n1-c1ccc(F)cc1,·,3,4%,-24%
SMILES,DRD3 antagonist,D3 ag,GLP1R ag,GLP-1R inv ag
CN(C)S(=O)(=O)c1ccc(NC(=O)N2CCN(c3cccc(C(F)(F)F)c3)CC2)cc1,0,-6,-14%,3.5µM*
CCNC(=O)C1(C)CCCN(Cc2csc3ccccc23)C1 (configuration not stated),21,-2,8%,-10%
CCn1c(=N)n(CC(=O)c2ccc(Cl)c(Cl)c2)c2ccccc21,25,1,15%,?
COc1cc(NC(=O)c2cc(S(=O)(=O)N3CCC(C)CC3)cn2C)cc(OC)c1OC,·,-1,1%,3%
Cc1ccc2nc(SCC(=O)Nc3cccc([N+](=O)[O-])c3)[nH]c2c1,-52*,-18,7%,-7%
O=C(Nc1c2c(nn1-c1ccc(F)cc1)CS(=O)(=O)C2)c1ccc(S(=O)(=O)N2CCOCC2)cc1,-65*,-3,1%,-6%
CCOC(=O)c1cccc(NC(=O)C2CCN(S(=O)(=O)c3c(C)noc3/C=C/c3ccc(C)cc3)CC2)c1,·,3,-2%,?
COc1ccc(Cl)cc1NC(=O)CN(C)C(C)C(=O)NC(=O)NC1CCCCC1 (configuration not stated),-8,1,-15%,3.2µM*
CCCNC(=O)c1onc(CSc2ccc(Cl)cc2)c1C(=O)NCCC(C)C,2,6,9%,10µM*
Cc1ccc(-n2cccn2)c(CN2CCCC(C(=O)c3sccc3C)C2)c1 (configuration not stated),-76*,-14,4%,?
